# Test system: VDR:RXRa (NR concentration 270 nM, RXRa partner concentration 90 nM)
# Test: PBM binding z-score (relative to random genomic background probes); higher = stronger binding; sequences stand for … in GC…GCGATTGACAGCGTAGAATGAAGG
# Description: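 Protein-binding microarray (Agilent 4x180K custom design, double-stranded 60-nt probes: 5' GC cap, 34-nt variable region, 24-nt constant primer region; full probe sequence given). Purified or IVT nuclear receptor:RXRα heterodimers (3:1 NR:RXRα, mostly 270:90 nM) or homodimers were incubated for 1 h in PBS with 2% milk and no ligand, then detected with Alexa488 antibodies. Fluorescence from o1-orientation probes (~5 replicates averaged) was converted to z-scores against 500 random hg19 background probes. Variable regions are seed direct-repeat (DR0–DR5) sites, all their single-nucleotide variants and half-site ablations.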
row,Sequence,PBM binding z-score
1,CCTAGCAGGCCAGGGTCTCTCAAGCATTTCGCTT,-0.712
2,CCTACTGGGCCATCAGGTCATTGACATCAACGTT,1.64
3,CGAACTAGGTCATCTAGGACAGTGAATACATTGA,3.73
4,TAGCCTACGTCAGATCGGGCCAGTATACGCTATA,-0.713
5,CGTCCAAGGTCGTAGGAGGTCAGTGAAGACAGAT,5.47
6,TGAATGAGGTTATAAGATCAGGCAACGTTGCAAA,0.915
7,CGTCCTAGGTCAAAGGTCAGTGAAGAGATGACGG,5.56
8,ATCTCTAGGTAAAGTACAGTGAAAGATCGATAGA,-0.177
9,CAAACTAGGTCACGAAAGTTCAAAGTCGAATGAC,7.01
10,TAGCCTGGGTCATGGGCCAGTATACCACGCGAAC,1.82
11,TCTTGTAGATCAAAGGATAAGAAAGCCGAAGCCT,0.22
12,TCATATAGGTAAATGCTAAGTGAAAGTCCGATCT,0.987
13,GCTATTAGTTGAAAGGGCAACCCAATGATTCTCG,0.662
14,CGTCCAAGGTCAATGCTAGGACAGTGAAAGCATT,3.83
15,TAGCCTAGGTCATTCAGGAGCCAGTATAGAAAGC,2.21
16,GTTGCTAGGTCAGGTTGGTCAGCTAACGGGTACG,0.892
17,CTACCAAGGTGAACAAGGTCGATGATTACTATTC,4.83
18,TGTCAAAGTTCAAAAGTAACGTAAGTATCCACAC,3.97
19,TTACCAAGGTGAAGGTCGTTGCTCCCTCTGTAGA,1.36
20,TAGCCTAGGTCATTCCGGGGCCAGTATAGAAAGC,2.94

row,Sequence,PBM binding z-score
1,GGAACGAGGGCAAAGATGATAGCATCTGTCGACG,0.573
2,CCTACTGGGCCTCGAAAGGTCATTGATTCAGTGA,3.34
3,GGAACGACGGCAAGTTGATAGCAGAGTTTGATGG,-0.532
4,CAAACTAGGTCAGAACAGGACAGTGAAGGATGAT,0.899
5,CCTTACGGGGCACTCCAGGTTATAGCATCGGAGT,0.0326
6,TCTATTAGTTGATTAGGGCAACTGAAACAGCGGA,0.717
7,CCTCCGAGGACAGAAGGTCAGAGCTGTCCGCTTT,1.36
8,TGAATGAGGTTAAAGAACAGGGAACGTGGCGTCG,1.12
9,TAGCATAGGTCATGGGCCAGTATACCACGCGAAC,3.33
10,CCTTACGGGTCAAGGTTTTAGCACGGGTGGTACG,2.82
11,AATACAGGGTCACTAGGCCGGAGTAGGTACGAAT,4.11
12,CCTGCTAGGTCATGGTCAGCTCATCTACAGTATG,1.8
13,ACAGACAGGTTAGTGAAGGTAACTCAGCTGGACG,-0.0325
14,AGAATGAGGTTAAGATCCGGGAAACAGAATACAT,1.05
15,GCTTACGAGTCAAAGGTTATAGCATGAATAGAAT,2.16
16,AGAATGAGGTTACCAAAGATCAGCGAAACGCTTG,1.33
17,TATCCAGGGTCAAAGGCCAGAGTACGAATGTCGA,4.95
18,AGAATGAGGTAATACGTAGATCAGGGAAGAAAGT,-0.148
19,AGAATGAGGTTTTACGTAGATCAGGGAAGAAAGT,-0.19
20,GCTGCTAGGTTAGGTTGGTCAGCTAACGGGTACG,-0.323
